Screening data from PubChem.
This is one part of a sample in which hits are shown more often than they occur.
GIRK2 act: activators of NPY4-receptor-primed GIRK2 channels, summary, cell-based, HEK293, thallium flux; 34,000 tested, under 10 active; activation (% efficacy), % for hits at 37.5 µM; AID 1259324, 2017; G protein-activated inward rectifier potassium channel 2 (Homo sapiens), P48051; HEK293 GIRK2/NPY4 cells, thallium flux fluorescence;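 active = primary screen hit, no activity in plain HEK293 cells, and in GIRK2-only cells above 5% efficacy rising with concentration; inactive = the rest, including fluorescent compounds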;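 note: efficacy is normalized control-subtracted fluorescence 15 s after thallium addition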
GluA2 TARP mod: modulators of GluA2-stargazin AMPA receptor complexes, primary screen, cell-based, membrane potential dye | Voltage-dependent calcium channel gamma-2 subunit (Mus musculus) + Glutamate receptor 2 … | HEK293 GluA2+stargazin, membrane potential dye (FDSS), glutamate EC50; hits were called plate by plate, in both directions | calls only at 30 µM | hit rate 3.5% among 40,000 | AID 1259245, 2017;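 active = any of four per-well response measures lying three or more SD from its plate-wide compound average, in either direction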
Numbers without * were called inactive; i = inactive; x = no result given; + = active, no number.

SMILES	GIRK2 act	GluA2 TARP mod
O=C(NCC1CCN(C(=O)Oc2ccccc2)CC1)NC(c1ccccc1)c1ccccc1	i	i
COCCCn1c(N)c(C(=O)NCCCOC(C)C)c2nc3ccccc3nc21	i	i
Cc1ccc(NC(=O)NCC2CCN(C(=O)Oc3ccccc3)CC2)cc1C	i	+
Clc1cc(Cl)cc(C2CNCCO2)c1 (stereo unspecified)	i	i
O=C(CCCS(=O)(=O)c1ccccc1)Nc1ccc(Cl)cc1C(=O)c1ccccc1	i	i
CC(C)N1CCN(C(=O)Cc2nnc(-c3cccc(Br)c3)o2)CC1	i	x
c1nc(N2CCNCC2)c2cn[nH]c2n1	i	+
CCS(=O)(=O)c1ccc(CC(=O)Nc2ccc(Cl)cc2C(=O)c2ccccc2)cc1	x	i
COc1ccc(/C=C2\Oc3cc(OC(=O)N(C)C)ccc3C2=O)cc1OC	x	+
